Assay outcomes from PubChem.
SRC1 inh: SRC1 coactivator transcriptional activity inhibitors, primary screen, cell-based, luminescence | Nuclear receptor coactivator 1 (Homo sapiens), Q15788 | HEK293 GAL4-SRC1 luciferase reporter | inhibition, % at 3.6 µM | actives 0.12% (n = 360,000);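 active = inhibition above the campaign mean plus 3 SD, with each screening campaign given its own cutoff, cut at about 60% in these data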;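 note: 0% = DMSO treated cells and 100% = gossypol at 36 µM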
NCOA3 inh: SRC3 coactivator transcriptional activity inhibitors, primary screen, cell-based, luminescence | Nuclear receptor coactivator 3 (Homo sapiens), Q9Y6Q9 | HEK293 GAL4-SRC3 luciferase reporter | inhibition, % at 3.6 µM | actives 0.17% (n = 360,000);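 active = inhibition above a per-campaign cutoff, the mean of all compounds plus 3 SD, cut at about 60% in these data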;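 note: 0% = DMSO-treated cells and 100% = gossypol-treated cells at 36 µM; higher means less SRC3-driven luciferase light from the GAL4 reporter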
NR5A2 inv ag: LRH-1 (NR5A2) inverse agonists, primary screen, cell-based, luminescence, HEK293T, StAR-luciferase reporter | AID 602396, 2012 | actives 0.13% (n = 360,000) | LRH-1 transfected, 24 h | Nuclear receptor subfamily 5 group A member 2 (Homo sapiens), O00482 | inhibition, % at 3.6 µM;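 active = inhibition above the mean inhibition of all tested compounds plus 3 SD, cut at about 73% in these data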;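 note: 0% = DMSO wells and 100% = reporter-only cells lacking LRH-1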
SRC2 inh: inhibition of GAL4-SRC2 driven luciferase reporter, primary screen, SRC2 inhibitor project, cell-based, luminescence; Nuclear receptor coactivator 2 (Homo sapiens), Q15596; HEK293 GAL4-SRC2 luciferase reporter; inhibition, % at 9 µM; actives 0.17% (n = 370,000); AID 651957, 2012;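 active = inhibition above the mean inhibition of all tested compounds plus 3 SD, set per campaign, cut at about 52% in these data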;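 note: 0% = DMSO treated cells and 100% = cells given Gossypol at 36 µM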
NR2F2 inh: NR2F2 transcriptional activity inhibitors, primary screen, cell-based, luciferase reporter, HEK293T, luminescence; inhibition, % at 8.6 µM; actives 0.7% (n = 370,000); HEK293T NGFI-A luciferase reporter;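 active = inhibition above a per-plate cutoff, mean inhibition of test wells between control levels plus 3 SD, cut at about 38% in these data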;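 note: cells cotransfected with COUP-TFII expression vector driving the NGFI-A reporter; 0% = median of COUP-TF2 test wells and 100% = reporter-only cells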
GalR3 antag: GalR3 antagonists in HEK293 cells, primary screen, cell-based, fluorescence readout | AID 651719, 2012 | Galanin receptor type 3 (Homo sapiens), O60755 | actives 0.44% (n = 360,000) | inhibition, % at 3 µM | HEK293 GalR3-CNG cAMP membrane potential fluorescence; galR3 body fused to GalR1 C-terminus;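 active = inhibition above the screen-wide average plus 3 SD, cut at about 13% in these data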;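 note: forskolin and galanin both at EC90 stimulate the cells; cAMP rise reported by CNG channel membrane potential dye signal; 0% = forskolin plus galanin with DMSO and 100% = forskolin alone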
GalR3 antag conf: GalR3 antagonist hit confirmation, cell-based, fluorescence, triplicate; shares compounds with GalR3 antag; HEK293 GalR3 CNG cAMP biosensor, membrane potential fluorescence; galR3 fused to GalR1 carboxy tail; challenged with forskolin and galanin at EC90; inhibition, % at 3 µM; actives 59% (n = 1,600); AID 652245, 2013;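 active = inhibition above the primary screen's cutoff, the mean inhibition of all screened compounds plus 3 SD, cut at about 13% in these data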;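 note: 0% = forskolin plus galanin and 100% = forskolin alone with DMSO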
CNG parental: nonspecific cAMP agonists in parental HEK-CNG cells, counter-screen for GalR3 antagonist project, cell-based, fluorescence, high throughput. shares compounds with GalR3 antag. HEK293-CNG parental cells, cAMP membrane potential fluorescence; normalised: DMSO wells 0%, forskolin wells 100%. activation, % at 3 µM. actives 10% (n = 1,600). AID 652268, 2013; in the data active = activation above about 1.3%
* hit, by the source's call; x = no result shown. This is a sample that favours compounds with a hit; in the whole collection about 1.1% have one here.

SMILES	SRC1 inh	NCOA3 inh	NR5A2 inv ag	SRC2 inh	NR2F2 inh	GalR3 antag	GalR3 antag conf	CNG parental
OCC[C@@H]1C[C@@H](O)[C@H](O)[C@]2(CCc3ccccc3O2)O1	6	-9	-1	12	7	x	18*	0
CCCCc1c(C)nc(Nc2ccc(OC)cc2)[nH]c1=O	-88	-7	0	6	16	28*	-2	0
O=C(N/N=C/c1cc(Br)ccc1O)C(=O)Nc1ccccc1OC(F)(F)C(F)F	22	60	-17	4	13	15*	57*	-2
Cc1ccc(NC(=O)C2=C(c3ccccc3)S(=O)(=O)CCS2(=O)=O)cc1	-60	-31	56	74*	20	7	x	x
Cc1nc(NCC2CC2)c2nnn(Cc3ccccc3)c2n1	-1	4	-11	-2	-7	18*	-2	0
CC(C)(C)c1ccc(OCCC(=O)OCC(=O)NC2CCS(=O)(=O)C2)cc1 (stereo not drawn)	0	14	10	-32	-9	-2	x	x
CC(C)C[C@H](NC(=O)c1ccco1)C(=O)N1CCC[C@H]1C(=O)NCc1ccccc1	x	x	x	7	-13	-7	x	x
O=C(/C=C/c1ccc(S(=O)(=O)N2CCOCC2)cc1)Nc1ccc(F)c(F)c1F	-16	8	-5	4	15	-7	x	x
Cc1ccc(-c2nnc(COC(=O)c3cc(=O)[nH]c4ccccc34)o2)cc1	1	-4	3	15	8	13*	1	0
O=C(NCCN1CCOCC1)C1CCN(c2ncnc3c2sc2cccc(F)c23)CC1	-12	-10	11	-14	-4	15*	2	0
Cc1cc(-c2cn3ccccc3n2)c(C)n1-c1ccccc1	-79	-95	-123	-50	-17	13*	4	0
COC(=O)COc1ccc(-c2ccccc2)cc1C=O	6	3	-10	-11	-8	17*	4	1
O=C(Nc1nc(-c2cc3ccccc3o2)cs1)c1ccc(S(=O)(=O)N2CCCC2)cc1	12	5	13	10	5	-4	x	x
Cc1cccc(-c2cccc3c4c([nH]c23)[C@@H]2C[C@H](N(C)C(=O)Nc3ccccc3)[C@H]([C@H](C)O)C(=O)N2CC4)c1	x	x	x	-1	-2	x	x	x
COc1ccc(CSc2nnc(SCC(=O)Nc3ccc(S(N)(=O)=O)cc3)s2)cc1	x	x	x	2	-8	x	x	x
CCOc1ccc(S(=O)(=O)Nc2nc3ccccc3nc2Cl)cc1	0	-11	3	-10	17	-8	x	x
CCCC1CCC2(CC1)CCC2OC(=S)NCCc1ccc(Cl)cc1 (stereo not drawn)	x	x	x	x	15	x	x	x
COC(=O)[C@]12C[C@H](CC(=O)NCCC(C)C)C(=O)N(Cc3cccc4ccccc34)C1=C[C@H](C(C)(C)C)O[C@@H]2C	x	x	x	20	10	x	x	x
CC1C(=O)N(Cc2cn(CCC3OCCCO3)nn2)CCS(=O)(=O)N1Cc1ccc(-c2cccc(CO)c2)cc1 (stereo not drawn)	-27	-7	-33	-22	1	-4	x	x
O=C(CNS(=O)(=O)c1ccc(F)cc1)N1CCN(c2ccccn2)CC1	x	x	x	-18	-4	x	x	x
O=C(COC(=O)/C=C/c1cccc(Cl)c1)Nc1ccc2[nH]c(=O)[nH]c2c1	0	9	-1	-18	-3	35*	44*	6.9*
O=C(/C=C/c1ccccc1)NC(NC(=S)Nc1cccc(O)c1)C(Cl)(Cl)Cl (stereo not drawn)	0	9	5	-30	12	18*	17*	-1
COC(=O)CNC(=O)CN1c2cccc3cccc(c23)S1(=O)=O	-12	4	-18	14	-12	13*	0	0
C/C(O)=c1/c(=O)nc2cccc3c2=c1c1ccccc1c3=O	-11	-7	-14	-79	-19	19*	14*	0
Cc1ccc(NC(=O)[C@@H](Cc2ccccc2)NC(=O)[C@H]2O[C@@H](n3ccc(=O)[nH]c3=O)[C@H](O)[C@@H]2O)cc1C	x	x	x	4	-2	-7	x	x
SMILES	SRC1 inh	NCOA3 inh	NR5A2 inv ag	SRC2 inh	NR2F2 inh	GalR3 antag	GalR3 antag conf	CNG parental
Oc1ccccc1N=N/C(=N/Nc1ccccc1O)c1ccccc1	-5	-18	7	-38	16	2	x	x
COc1cccc(N2CCN(C(=O)c3cccc(NC(=O)C4=C(C)OCCS4)c3)CC2)c1	12	11	2	25	3	-5	x	x
CN(C)S(=O)(=O)c1ccc(C(=O)Nc2nc(-c3cc4ccccc4o3)cs2)cc1	-10	-9	1	-11	35	93*	103*	-1
O=c1cc[nH]c2ccc(Cl)cc12	-5	-1	19	9	-20	5	x	x
CSc1cccc(NC(=O)c2ccc(CN3CCc4ccccc4C3)cc2)c1	4	21	9	20	36	47*	104*	0
Cc1ccc(-c2nn(-c3ccccc3)cc2C=C2C(=O)CC(C)(C)CC2=O)cc1	-50	-35	-82	-41	-18	-4	x	x
COc1ccc(C(=O)Oc2cc3c4c(c2)C(C)=CC(C)(C)N4C(=O)C3=O)cc1OC	-3	20	2	30	16	2	x	x
COc1cccc(/C=C/C(=O)OCC(=O)Nc2nnc(-c3ccccc3)o2)c1OC	-6	-2	-15	-3	-15	13*	2	1
Cc1cc(C(=O)NC2CCCc3c2cnn3-c2ccc(C)c(C)c2)no1 (stereo not drawn)	10	-16	2	3	17	0	x	x
Cc1ccc(S(=O)(=O)C(NC(=O)c2ccccc2)=C(Cl)Cl)cc1	-1	-1	3	52	17	3	x	x
